Measured values published in the supplement of paper PMC10849652.
About 7,900 targets were measured; listed, in parts, are those with a hit and a random draw of the rest. About 0.6% of all pairs of compound and target were hits. A number with no mark means an inactive call.

Key:
Test in all cases: log2 fold change, soluble protein after heating vs DMSO (PISA); higher = thermal stabilisation; K562 cells, 10 uM, 30 min; active = over 0.2 and 3.5 SD of the protein, either way, in both replicates (recomputed)
bafetinib = compound: Cc1ccc(NC(=O)c2ccc(CN3CC[C@H](N(C)C)C3)c(C(F)(F)F)c2)cc1Nc1nccc(-c2cncnc2)n1 [bafetinib]
Summary of the method: (§1)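 Soluble protein was defined as the supernatant after 21,000xg for 90 min. It came from K562 cells at 2×10^6 cells/mL given 10 μM compound for 30 min, heated in aliquots for 3 min across 48°C-58°C, pooled, and extracted in PBS with 0.5% NP-40 at 4°C, and was quantified by TMTpro 16plex LC-MS/MS with equalised channel sums. Thermal stability against control samples, from duplicates, is reported as log2 fold change.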

[1] = compound: Cc1cccc(CC(=O)N2CCc3c2ccc(-c2cn(C)c4ncnc(N)c24)c3F)n1
Summary of the method: as §1

nilotinib = compound: Cc1cn(-c2cc(NC(=O)c3ccc(C)c(Nc4nccc(-c5cccnc5)n4)c3)cc(C(F)(F)F)c2)cn1 [nilotinib]
Summary of the method: as §1

[2] = compound: Cc1nc(Nc2n[nH]c3c2CN(C(=O)N[C@H](CN(C)C)c2ccccc2)C3(C)C)c2sccc2n1
Summary of the method: as §1

dasatinib = compound: Cc1nc(Nc2ncc(C(=O)Nc3c(C)cccc3Cl)s2)cc(N2CCN(CCO)CC2)n1 [dasatinib]
Summary of the method: as §1

[3] = compound: Cc1ncc(-c2ccnc(Nc3ccc(S(C)(=O)=O)cc3)n2)n1C(C)C
Summary of the method: as §1

[4] = compound: Cn1cc(-c2ccc3c(c2)CCN3C(=O)Cc2cccc(C(F)(F)F)c2)c2c(N)ncnc21
Summary of the method: as §1

[5] = compound: Cn1cc(-c2ccc3nnc(C(F)(F)c4ccc5ncccc5c4)n3n2)cn1
Summary of the method: as §1

tipifarnib = compound: Cn1cncc1[C@@](N)(c1ccc(Cl)cc1)c1ccc2c(c1)c(-c1cccc(Cl)c1)cc(=O)n2C [tipifarnib]
Summary of the method: as §1

mubritinib = compound: FC(F)(F)c1ccc(/C=C/c2nc(COc3ccc(CCCCn4ccnn4)cc3)co2)cc1 [mubritinib]
Summary of the method: as §1

[6] = compound: NC(=O)Nc1cc(-c2cccc(F)c2)sc1C(=O)N[C@H]1CCCNC1
Summary of the method: as §1

[7] = compound: NC(=O)c1cnc(N[C@@H]2CCCC[C@@H]2N)nc1Nc1cccc(-n2nccn2)c1
Summary of the method: as §1

[8] = compound: NC1(c2ccc(-c3nc4ccn5c(=O)[nH]nc5c4cc3-c3ccccc3)cc2)CCC1
Summary of the method: as §1

[9] = compound: NCC(=O)Nc1ccc(-n2nc(C(F)(F)F)cc2-c2ccc3c(ccc4ccccc43)c2)cc1
Summary of the method: as §1

entinostat = compound: Nc1ccccc1NC(=O)c1ccc(CNC(=O)OCc2cccnc2)cc1 [entinostat]
Summary of the method: as §1

vorinostat = compound: O=C(CCCCCCC(=O)Nc1ccccc1)NO [vorinostat]
Summary of the method: as §1

citarinostat = compound: O=C(CCCCCCNC(=O)c1cnc(N(c2ccccc2)c2ccccc2Cl)nc1)NO [citarinostat]
Summary of the method: as §1

silmitasertib = compound: O=C(O)c1ccc2c(c1)nc(Nc1cccc(Cl)c1)c1ccncc12 [silmitasertib]
Summary of the method: as §1

[10] = compound: O=C1NC(=O)C(c2cnc3ccccn23)=C1c1cn2c3c(cc(F)cc13)CN(C(=O)N1CCCCC1)CC2
Summary of the method: as §1

[11] = compound: c1cc(OCCN2CCCCC2)cc(-c2n[nH]c3ccc(-c4nnc[nH]4)cc23)c1
Summary of the method: as §1

UniProt O60749, sequence (O60749 whole entry, looked up): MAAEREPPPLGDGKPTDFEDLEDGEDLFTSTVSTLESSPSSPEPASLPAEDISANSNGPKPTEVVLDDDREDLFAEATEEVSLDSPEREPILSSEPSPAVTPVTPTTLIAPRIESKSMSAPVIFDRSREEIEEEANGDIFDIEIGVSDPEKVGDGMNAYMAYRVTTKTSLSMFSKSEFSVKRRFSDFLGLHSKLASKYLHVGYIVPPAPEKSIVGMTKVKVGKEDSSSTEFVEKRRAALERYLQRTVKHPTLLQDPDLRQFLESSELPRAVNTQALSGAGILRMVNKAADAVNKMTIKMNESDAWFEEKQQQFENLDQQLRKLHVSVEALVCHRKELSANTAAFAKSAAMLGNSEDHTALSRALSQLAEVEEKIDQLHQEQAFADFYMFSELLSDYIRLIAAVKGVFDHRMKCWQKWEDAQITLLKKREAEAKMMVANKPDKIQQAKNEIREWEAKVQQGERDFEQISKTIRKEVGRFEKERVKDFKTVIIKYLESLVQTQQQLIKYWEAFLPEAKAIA
UniProt O60271, sequence (O60271 whole entry, looked up): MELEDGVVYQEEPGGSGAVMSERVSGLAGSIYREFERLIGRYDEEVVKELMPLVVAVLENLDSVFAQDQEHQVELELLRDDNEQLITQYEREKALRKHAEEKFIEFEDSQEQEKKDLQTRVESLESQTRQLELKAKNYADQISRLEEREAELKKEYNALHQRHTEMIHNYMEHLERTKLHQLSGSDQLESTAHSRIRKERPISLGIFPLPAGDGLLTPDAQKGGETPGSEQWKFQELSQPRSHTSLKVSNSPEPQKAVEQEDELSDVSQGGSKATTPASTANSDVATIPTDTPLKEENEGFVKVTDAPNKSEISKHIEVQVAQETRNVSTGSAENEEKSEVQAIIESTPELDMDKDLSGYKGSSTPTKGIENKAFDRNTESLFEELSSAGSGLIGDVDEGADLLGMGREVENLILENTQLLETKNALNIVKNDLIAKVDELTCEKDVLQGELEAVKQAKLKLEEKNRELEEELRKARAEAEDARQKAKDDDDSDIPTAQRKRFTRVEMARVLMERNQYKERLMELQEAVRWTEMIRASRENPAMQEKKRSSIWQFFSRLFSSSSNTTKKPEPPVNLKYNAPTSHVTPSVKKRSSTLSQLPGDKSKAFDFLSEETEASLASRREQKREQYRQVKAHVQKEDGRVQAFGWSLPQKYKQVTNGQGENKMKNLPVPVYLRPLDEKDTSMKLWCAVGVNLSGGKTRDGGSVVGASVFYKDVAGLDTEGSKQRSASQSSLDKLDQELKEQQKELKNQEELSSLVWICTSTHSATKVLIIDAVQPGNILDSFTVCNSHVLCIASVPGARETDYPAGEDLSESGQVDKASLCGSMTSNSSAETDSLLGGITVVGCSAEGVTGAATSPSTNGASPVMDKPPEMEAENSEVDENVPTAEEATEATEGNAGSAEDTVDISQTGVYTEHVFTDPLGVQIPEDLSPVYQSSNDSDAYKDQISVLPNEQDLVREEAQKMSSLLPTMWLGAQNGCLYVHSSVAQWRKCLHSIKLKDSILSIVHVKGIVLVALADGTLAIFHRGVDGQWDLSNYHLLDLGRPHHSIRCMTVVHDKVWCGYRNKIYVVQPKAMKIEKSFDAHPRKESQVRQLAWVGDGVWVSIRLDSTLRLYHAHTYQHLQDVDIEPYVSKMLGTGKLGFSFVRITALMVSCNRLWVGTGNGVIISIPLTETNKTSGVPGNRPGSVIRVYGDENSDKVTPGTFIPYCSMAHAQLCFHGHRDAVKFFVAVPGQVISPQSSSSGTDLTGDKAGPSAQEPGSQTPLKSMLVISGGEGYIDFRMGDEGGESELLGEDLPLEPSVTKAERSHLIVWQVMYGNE
UniProt Q9BVV7, sequence (Q9BVV7 whole entry, looked up): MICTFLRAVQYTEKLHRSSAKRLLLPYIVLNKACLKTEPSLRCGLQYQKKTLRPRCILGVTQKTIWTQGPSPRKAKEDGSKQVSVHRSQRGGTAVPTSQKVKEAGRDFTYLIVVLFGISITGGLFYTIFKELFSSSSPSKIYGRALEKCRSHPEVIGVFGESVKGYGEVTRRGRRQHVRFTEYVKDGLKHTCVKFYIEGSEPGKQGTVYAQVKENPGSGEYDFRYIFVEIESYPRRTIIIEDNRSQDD
UniProt P62072, sequence (P62072 whole entry, looked up): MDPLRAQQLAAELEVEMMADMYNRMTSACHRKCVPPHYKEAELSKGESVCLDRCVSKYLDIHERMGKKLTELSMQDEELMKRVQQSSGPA
UniProt P51692, sequence (P51692 whole entry, looked up): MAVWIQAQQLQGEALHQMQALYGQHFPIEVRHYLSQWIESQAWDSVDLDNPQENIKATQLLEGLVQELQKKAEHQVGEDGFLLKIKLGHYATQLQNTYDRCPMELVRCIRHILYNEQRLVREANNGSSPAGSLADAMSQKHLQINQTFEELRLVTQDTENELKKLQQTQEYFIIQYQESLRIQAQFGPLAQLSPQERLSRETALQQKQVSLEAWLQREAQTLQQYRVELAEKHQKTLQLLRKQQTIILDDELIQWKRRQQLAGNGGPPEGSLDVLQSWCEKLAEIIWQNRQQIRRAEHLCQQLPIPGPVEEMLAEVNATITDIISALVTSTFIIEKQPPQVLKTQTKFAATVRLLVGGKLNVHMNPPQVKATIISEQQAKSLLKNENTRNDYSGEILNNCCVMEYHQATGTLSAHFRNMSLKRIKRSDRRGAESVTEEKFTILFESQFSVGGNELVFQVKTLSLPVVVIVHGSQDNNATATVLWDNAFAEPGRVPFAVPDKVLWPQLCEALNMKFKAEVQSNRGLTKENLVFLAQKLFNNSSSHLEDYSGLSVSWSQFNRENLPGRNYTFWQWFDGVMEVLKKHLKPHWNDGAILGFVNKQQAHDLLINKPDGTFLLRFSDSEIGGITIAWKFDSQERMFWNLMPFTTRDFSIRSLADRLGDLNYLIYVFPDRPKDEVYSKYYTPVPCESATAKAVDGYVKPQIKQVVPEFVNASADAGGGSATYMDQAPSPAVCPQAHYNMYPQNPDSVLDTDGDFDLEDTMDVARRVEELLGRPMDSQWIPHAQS
UniProt Q8NEW0, sequence (Q8NEW0 whole entry, looked up): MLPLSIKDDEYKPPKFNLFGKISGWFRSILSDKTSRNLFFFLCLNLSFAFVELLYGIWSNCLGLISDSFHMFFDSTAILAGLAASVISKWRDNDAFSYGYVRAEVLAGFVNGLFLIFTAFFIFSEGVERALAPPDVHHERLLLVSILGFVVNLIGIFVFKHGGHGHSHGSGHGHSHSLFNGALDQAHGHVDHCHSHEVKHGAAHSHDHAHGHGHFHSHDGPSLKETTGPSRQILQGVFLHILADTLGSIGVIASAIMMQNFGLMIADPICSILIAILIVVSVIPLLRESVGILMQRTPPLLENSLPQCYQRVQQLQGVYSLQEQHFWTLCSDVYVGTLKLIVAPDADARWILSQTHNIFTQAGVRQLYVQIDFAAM
UniProt Q9NZ01, sequence (Q9NZ01 whole entry, looked up): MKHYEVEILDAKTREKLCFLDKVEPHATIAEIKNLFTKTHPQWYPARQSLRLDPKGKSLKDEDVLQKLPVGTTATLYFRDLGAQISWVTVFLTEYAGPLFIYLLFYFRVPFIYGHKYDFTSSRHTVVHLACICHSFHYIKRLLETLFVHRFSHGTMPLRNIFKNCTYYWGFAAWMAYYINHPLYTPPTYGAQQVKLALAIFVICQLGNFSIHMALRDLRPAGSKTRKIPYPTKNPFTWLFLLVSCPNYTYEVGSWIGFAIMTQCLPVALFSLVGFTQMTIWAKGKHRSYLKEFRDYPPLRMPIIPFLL
UniProt O75663, sequence (O75663 whole entry, looked up): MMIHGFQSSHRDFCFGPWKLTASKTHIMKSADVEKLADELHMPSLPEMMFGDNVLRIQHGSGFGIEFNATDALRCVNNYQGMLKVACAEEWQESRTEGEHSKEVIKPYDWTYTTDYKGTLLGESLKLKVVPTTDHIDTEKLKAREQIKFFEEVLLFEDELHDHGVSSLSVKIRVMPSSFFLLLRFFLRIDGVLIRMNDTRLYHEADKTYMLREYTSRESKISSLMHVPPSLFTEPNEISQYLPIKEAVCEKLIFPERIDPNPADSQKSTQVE
UniProt P63165, sequence (P63165 whole entry, looked up): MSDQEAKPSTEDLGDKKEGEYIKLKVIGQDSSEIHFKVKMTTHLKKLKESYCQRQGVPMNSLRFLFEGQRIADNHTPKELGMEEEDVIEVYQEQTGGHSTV
UniProt Q9Y5X1, sequence (Q9Y5X1 whole entry, looked up): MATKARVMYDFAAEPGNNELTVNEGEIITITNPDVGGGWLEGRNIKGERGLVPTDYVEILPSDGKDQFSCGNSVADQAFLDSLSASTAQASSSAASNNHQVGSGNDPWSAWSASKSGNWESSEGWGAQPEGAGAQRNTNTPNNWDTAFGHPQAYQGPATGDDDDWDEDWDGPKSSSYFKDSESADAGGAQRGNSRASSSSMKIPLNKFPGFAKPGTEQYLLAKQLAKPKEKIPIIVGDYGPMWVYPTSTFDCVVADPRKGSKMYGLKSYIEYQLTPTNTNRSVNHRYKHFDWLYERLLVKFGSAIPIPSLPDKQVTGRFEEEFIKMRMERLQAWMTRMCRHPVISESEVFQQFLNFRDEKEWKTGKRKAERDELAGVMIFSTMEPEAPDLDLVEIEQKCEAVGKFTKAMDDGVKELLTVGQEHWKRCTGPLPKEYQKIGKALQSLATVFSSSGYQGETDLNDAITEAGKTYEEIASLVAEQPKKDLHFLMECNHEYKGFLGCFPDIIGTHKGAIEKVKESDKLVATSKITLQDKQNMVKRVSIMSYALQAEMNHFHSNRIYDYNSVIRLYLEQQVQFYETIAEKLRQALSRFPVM
UniProt P51571, sequence (P51571 whole entry, looked up): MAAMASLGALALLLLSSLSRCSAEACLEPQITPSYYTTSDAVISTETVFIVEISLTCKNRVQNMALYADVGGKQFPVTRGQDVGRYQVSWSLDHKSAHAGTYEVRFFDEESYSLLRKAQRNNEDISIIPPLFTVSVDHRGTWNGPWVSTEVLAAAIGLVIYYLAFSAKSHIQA

Target | log2 fold change (bafetinib) | log2 fold change [1] | log2 fold change (nilotinib) | log2 fold change [2] | log2 fold change (dasatinib) | log2 fold change [3] | log2 fold change [4] | log2 fold change [5] | log2 fold change (tipifarnib) | log2 fold change (mubritinib) | log2 fold change [6] | log2 fold change [7] | log2 fold change [8] | log2 fold change [9] | log2 fold change (entinostat) | log2 fold change (vorinostat) | log2 fold change (citarinostat) | log2 fold change (silmitasertib) | log2 fold change [10] | log2 fold change [11]
SPAG9 (UniProt O60271) | -0.056 | -0.014 | -0.039 | -0.074 | -0.076 | 0.015 | -0.018 | 0.012 | -0.005 | 0.054 | -0.042 | -0.13 | -0.123 | -0.055 | 0.034 | 0.023 | 0.01 | 0.038 | -0.014 | -0.024
TIMM10 (UniProt P62072) | -0.081 | 0.027 | 0.014 | 0.005 | 0.114 | -0.027 | -0.05 | 0.153 | 0.048 | -0.024 | -0.004 | 0.042 | -0.027 | -0.077 | 0.058 | -0.048 | -0.012 | 0.009 | -0.04 | -0.043
SNX1 (UniProt Q13596) | -0.149 | 0.146 | -0.133 | 0 | -0.191 | -0.45 (active) | 0.07 | -0.028 | -0.002 | 0.057 | -0.01 | -0.375 (active) | -0.336 (active) | 0.011 | 0.121 | 0.147 | 0.054 | -0.062 | -0.04 | -0.094
SUMO1 (UniProt P63165) | -0.071 | -0.023 | -0.022 | -0.078 | 0.041 | -0.04 | -0.209 | -0.068 | -0.35 | 0.001 | -0.006 | -0.116 | 0.071 | -0.074 | -0.01 | -0.086 | -0.063 | -0.012 | 0.045 | -0.087
SOAT1 (UniProt P35610) | 0.085 | 0.011 | 0.566 (active) | -0.001 | 0.257 | -0.021 | 0.031 | -0.058 | 0.039 | 0.096 | -0.073 | -0.049 | -0.171 | -0.045 | 0.029 | -0.063 | 0.112 | 0.084 | -0.098 | -0.185
SLC30A7 (UniProt Q8NEW0) | -0.169 | -0.094 | -0.16 | 0.052 | 0.04 | 0.003 | 0.048 | -0.026 | 0.023 | 0.107 | -0.035 | 0.013 | -0.276 | -0.178 | 0.024 | -0.024 | -0.028 | 0.039 | 0.025 | -0.032
SSR4 (UniProt P51571) | -0.011 | -0.057 | -0.001 | 0.021 | -0.028 | -0.005 | 0.067 | 0.026 | -0.063 | 0.003 | 0.032 | -0.013 | -0.011 | 0.023 | -0.011 | 0 | 0.019 | -0.029 | 0.004 | -0.056
SPINDOC (UniProt Q9BUA3) | -0.149 | -0.031 | 0.049 | -0.458 (active) | -0.105 | -0.127 | -0.085 | -0.044 | 0.046 | 0.04 | 0.09 | 0.003 | 0.014 | -0.061 | -0.188 | -0.014 | -0.106 | -0.061 | -0.102 | 0.053
TECR (UniProt Q9NZ01) | -0.133 | 0.057 | -0.123 | -0.035 | -0.109 | 0.021 | -0.006 | -0.012 | -0.135 | 0.016 | 0 | -0.071 | -0.087 | -0.048 | 0.042 | 0.064 | 0.07 | 0.025 | -0.07 | -0.056
TIPRL (UniProt O75663) | -0.052 | 0.066 | -0.022 | -0.025 | -0.103 | -0.035 | 0.032 | 0.048 | -0.16 | 0.098 | -0.057 | -0.114 | -0.209 (active) | -0.068 | 0.033 | 0.095 | 0.069 | -0.032 | -0.06 | -0.012
STAT5B (UniProt P51692) | -0.056 | 0.109 | -0.218 | -0.432 | -0.443 (active) | 0.162 | 0.07 | 0.08 | -0.163 | 0.308 | -0.027 | -0.022 | -0.207 | -0.129 | 0.282 | 0.18 | 0.15 | 0.043 | 0.045 | 0.024
SNX2 (UniProt O60749) | -0.153 | 0.088 | -0.168 | 0 | -0.134 | -0.275 | 0.101 | 0.021 | -0.056 | 0.044 | -0.001 | -0.204 | -0.146 | 0 | 0.092 | 0.093 | 0.062 | -0.068 | -0.044 | -0.082
TIMM21 (UniProt Q9BVV7) | -0.149 | 0.058 | -0.011 | -0.014 | 0.011 | -0.003 | 0.025 | 0.074 | 0.055 | -0.011 | -0.041 | -0.055 | -0.087 | -0.047 | -0.015 | 0.04 | 0.052 | 0.024 | -0.016 | -0.016
SPART (UniProt Q8N0X7) | -0.041 | -0.024 | -0.047 | -0.006 | -0.117 | 0.051 | -0.025 | 0.059 | -0.077 | 0.063 | -0.032 | -0.105 | -0.053 | 0.006 | 0.043 | -0.032 | 0.015 | 0.081 | -0.024 | 0.04
SNX9 (UniProt Q9Y5X1) | -0.015 | 0.03 | -0.06 | -0.064 | -0.131 | 0.006 | -0.023 | -0.008 | -0.013 | 0.009 | -0.013 | -0.022 | -0.102 | -0.055 | 0.037 | 0.058 | 0.024 | 0.033 | -0.065 | -0.067
